Source: PubChem
ATXN2 expr inh – ATXN2 expression inhibition; HEK-293 ATXN2-luciferase reporter, luminescence, 24 h; Potency, µM (doses to about 57 µM), for inactives: top-dose activity change, negative = inhibition, usual class: inhibitors; 0.72% of 360,000 active; AID 1745845; note: % is set by controls: 0 for no effect and ±100 for the full control effect; nearly all actives have a fitted effect of over 55% in size
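ATXN2-luciferase reporter cells (luciferase flanked by upstream and downstream ATXN2 gene portions) were treated 24 h at 37 °C with compounds at up to 57 uM. SteadyGlo luminescence gave expression; GF-AFC fluorescence gave viability.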
HepG2 viability – kills HepG2 cells in TGF-b inhibitor counter-screen; HepG2 CAGA-GFP viability, ATP luminescence, 18 h; Potency, µM (series often up to 46.1 µM), for inactives: at the top dose activity change, negative = cytotoxicity, usual class: cytotoxic; 0.76% of 410,000 active; AID 588856
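CellTiter-Glo luminescence gave cytotoxicity after 18 hours at 37 degrees C. The cells were HepG2 CAGA-GFP in 1% FBS DMEM, stimulated with 500 pg/mL TGF-beta after compound addition. %Activity was normalised to no-cell wells (complete cell-killing) and DMSO (no toxicity), and curves were fitted and classified.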
DT40 TDP1 no CPT – qHTS for Inhibitors of human tyrosyl-DNA phosphodiesterase 1 (TDP1): qHTS in cells in absence of CPT. DT40 Tdp1-/- hTDP1 cells, no CPT, ATP luminescence, 48 h. Potency, µM (top dose mostly 46.2 µM), for inactives: top-dose activity change, negative = growth inhibition, most hits filed as inhibitors. 15% of 420,000 active. AID 686978, 2013; note: % is set by controls: 0 for no effect and ±100 for the full control effect; nearly all actives have a fitted effect of over 55% in size
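Chicken DT40 Tdp1-/- cells stably complemented with human TDP1 were seeded at 400 cells/well with DMSO in place of 20 nM camptothecin. After compound pinning, cells grew at least 48 hr at 37 °C; viability read by CellTiter-Glo luminescence.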
S2 tox – cell viability loss in ATXN counter-screen; AID 651635; Potency, µM (titrated, usually from 56.7 µM), hits mostly cytotoxic; 0.49% of 400,000 active; S2 cells (HEK-293 line with an ATXN2-luciferase reporter) viability, CellTiter-Fluor protease fluorescence, 24 h; note: nearly all actives have a fitted effect of over 40% in size
DT40 TDP1 CPT – growth inhibition of DT40 Tdp1-/-;hTDP1 cells with camptothecin (screen for TDP1 inhibitors); Potency, µM (titrated, usually from 46.2 µM), for the others: top-dose activity change, negative = growth inhibition, usual class: inhibitors; 12% of 420,000 active; chicken DT40 Tdp1-/-;hTDP1 cells + 20 nM CPT, ATP luminescence, 48 h; note: % is set by controls: 0 for no effect and ±100 for the full control effect; nearly all actives have a fitted effect of over 55% in size
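Cell growth measured by CellTiter-Glo luminescence after a minimum 48 h, 37 C compound exposure with 20 nM CPT in Tdp1-knockout DT40 cells stably expressing hTDP1, seeded 400/well; qHTS titration format.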
TGFb SMAD3 inh – TGF-b pathway inhibition. 1.2% of 410,000 active. Potency, µM (highest dose often 46.1 µM), without a hit: top-dose activity, negative = inhibition, actives largely listed as inhibitors. HepG2 CAGA-GFP TGF-b/SMAD3 reporter, GFP fluorescence, 18 h; TGF-beta stimulated, 500 pg/mL final. AID 588855; note: % is set by controls: 0 for no effect and ±100 for the full control effect; nearly all actives have a fitted effect of over 65% in size
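HEPG2 CAGA-GFP reporter cells (1000/well, DMEM with 1% FBS) received compounds, then recombinant TGF-beta at 500 pg/mL final for 18 hours at 37 degrees C. Per-cell GFP summed per well was normalised to unstimulated and stimulated DMSO controls before curve fitting.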
Active calls of the source: *; i = inactive; ? = inconclusive; . = no result shown; [ ] = dose if it differs, or a comment. Compounds with a hit are over-represented: about 17% of the library has one in this group of screens. Calls come from the whole dose curve; as a rule, active = well fitted curve in the direction sought with a large enough effect; inconclusive = small, poorly fitted or top-dose-only effect, or another doubt; inactive = no such curve, though single readings can be large; an effect the other way counts as inactive or inconclusive. Potency is the fitted concentration of half-maximal effect.

SMILES	ATXN2 expr inh	HepG2 viability	DT40 TDP1 no CPT	S2 tox	DT40 TDP1 CPT	TGFb SMAD3 inh
CC(C)(c1ccc(O)c([N+](=O)[O-])c1)c1ccc(O)c([N+](=O)[O-])c1	1%	3%	-6%	i	4%	-1%
COc1ccccc1Nc1nn2c(=O)c3ccc(C(=O)NC4CCCCC4)cc3nc2s1	-13%	-1%	3.7µM*	i	2.3µM*	2%
O=C(CN1CCOCC1)N1CCN(c2nnc(-c3ccccc3)c3ccccc23)CC1	-1%	8%	-20%	i	?	-1%
Cc1ccccc1N=Cc1cccc(O)c1O	-13%	-56%	10µM*	?	?	16µM*
CCOC(=O)C1CCCN(C(=O)C2CCN(S(=O)(=O)c3c(C)noc3/C=C/c3ccc(C)cc3)CC2)C1 (centres undefined)	-22%	-13%	?	i	18µM*	0%
CCOC(=O)C1CCN(C(=O)c2ccc3c(=O)n4c(nc3c2)CCCCC4)CC1	5%	6%	-3%	i	-5%	?
Cc1c(C(=O)NCC(C)(C)N2CCOCC2)cnn1-c1ncc2c(n1)-c1ccccc1CCC2	.	.	-4%	i	8%	.
Cn1c(=O)c(-c2ccc(F)cc2)nc2cnc(Nc3ccccc3)nc21	.	.	-4%	.	-1%	.
O=C(O)c1cccc(S(=O)(=O)N2CCN(C(c3ccccc3)c3ccccc3)CC2)c1	5%	-2%	5%	i	7%	-1%
CCn1nnnc1SCC(=O)N(C1CCCCC1)C1CCCCC1	-4%	-15%	11µM*	i	10µM*	19%
Cc1ncc2c(c1CNC(=O)c1ccc3c(c1)OCO3)CCN(C(=O)c1ccc3ccccc3c1)C2	.	.	-19%	i	7%[9.04 µM]	.
CCC(C)(C)NC(=O)C(c1ccc(OC)cc1)N(Cc1cccs1)C(=O)CCC(=O)Nc1cc(C)on1 (centres undefined)	-25%	-6%	?	i	18µM*	0%
Cn1c(SCCOc2ccccc2F)nc2ccccc2c1=O	-5%	-8%	16µM*	i	18µM*	-29%
O=C(CN1C(=O)/C(=C\c2ccccc2Cl)Sc2ccccc21)NCCCN1CCOCC1	-31%	-24%	?	?	?	0%
O=c1c2cc(NC(=S)NC3CCN(Cc4ccccc4)CC3)ccc2nc2n1CCCCC2	4%	-27%	15µM*	i	?	?
N#CC1=C(N)N2C(=C(C#N)C1c1cccc(Br)c1)Nc1ccccc12 (centres undefined)	?	-50%	3.3µM*	.	3.7µM*	3.2µM*
O=C1CC(c2ccccc2)Cc2[nH]c(=O)c(-c3nc(-c4ccc(Cl)c(Cl)c4)cs3)cc21 (centres undefined)	14%	-2%	2.3µM*	i	3.3µM*	2%
CCOC(=O)c1c(C)n(C)c2ccc(OCC(O)CN3C(=O)c4ccccc4S3(=O)=O)cc12 (centres undefined)	-8%	-25%	16µM*	i	16µM*	-8%
Cc1nn(CC(=O)NC2CCCC2)c(C)c1[N+](=O)[O-]	.	-3%	5%	i	22%	-1%
COc1ccc(OC)c(NC(=O)CSc2nc3c(c(=O)n(C)c(=O)n3C)n2C)c1	-5%	5%	-7%	i	-26%	22%
COc1cccc2sc3ccc(NCCC4CCCN4C)cc3c(=O)c12 (centres undefined)	-23%	-29%	?	?	?	3%
CCOc1ccccc1Oc1ncnc2c1oc1ccccc12	7%	-4%	21µM*	?	13µM*	-1%
